# Measured values as given in paper PMC11062922 (Nature Chemical Biology, 2023).
# Like-named read-outs stand apart in the source and are kept apart here.
# Tests used:
# [1] = test system: STK3; conditions: read-out: apparent Kd, n = 1
# [2] = test system: STK4; conditions: read-out: apparent Kd, n = 1
substance,measurement,setting,value
Lestaurtinib,potency estimated from few doses,"[1]; compound concentrations:100 nM and 1000 nM (sheet 'Lestaurtinib' of Supplementary Table 1),run:Lestaurtinib_02482_R3,Plate:MR011",40.8 nM
same,potency estimated from few doses,"[1]; compound concentrations:100 nM and 1000 nM (sheet 'Lestaurtinib' of Supplementary Table 1),run:Lestaurtinib_02487_R1,Plate:MR012",28.6 nM
same,potency estimated from few doses,"[1]; compound concentrations:100 nM and 1000 nM (sheet 'Lestaurtinib' of Supplementary Table 1),run:Lestaurtinib_02487_R3,Plate:MR012",38.9 nM
same,potency estimated from few doses,"[1]; compound concentrations:100 nM and 1000 nM (sheet 'Lestaurtinib' of Supplementary Table 1),run:Lestaurtinib_02496_R1,Plate:MR013",45 nM
same,potency estimated from few doses,"[1]; compound concentrations:100 nM and 1000 nM (sheet 'Lestaurtinib' of Supplementary Table 1),run:Lestaurtinib_02496_R3,Plate:MR013",48.7 nM
same,potency estimated from few doses,"[1]; compound concentrations:100 nM and 1000 nM (sheet 'Lestaurtinib' of Supplementary Table 1),run:Lestaurtinib_02566_R2,Plate:MR014",41 nM
same,potency estimated from few doses,"[1]; compound concentrations:100 nM and 1000 nM (sheet 'Lestaurtinib' of Supplementary Table 1),run:Lestaurtinib_02566_R3,Plate:MR014",24.5 nM
same,potency estimated from few doses,"[1]; compound concentrations:100 nM and 1000 nM (sheet 'Lestaurtinib' of Supplementary Table 1),run:Lestaurtinib_02572_R2,Plate:MR015",50.4 nM
same,potency estimated from few doses,"[1]; compound concentrations:100 nM and 1000 nM (sheet 'Lestaurtinib' of Supplementary Table 1),run:Lestaurtinib_02572_R3,Plate:MR015",58.4 nM
same,potency estimated from few doses,"[1]; compound concentrations:100 nM and 1000 nM (sheet 'Lestaurtinib' of Supplementary Table 1),run:Lestaurtinib_02577_R1,Plate:MR016",36 nM
same,potency estimated from few doses,"[1]; compound concentrations:100 nM and 1000 nM (sheet 'Lestaurtinib' of Supplementary Table 1),run:Lestaurtinib_02577_R2,Plate:MR016",45 nM
same,potency estimated from few doses,"[1]; compound concentrations:100 nM and 1000 nM (sheet 'Lestaurtinib' of Supplementary Table 1),run:Lestaurtinib_02584_R1,Plate:MR017",38.6 nM
same,potency estimated from few doses,"[1]; compound concentrations:100 nM and 1000 nM (sheet 'Lestaurtinib' of Supplementary Table 1),run:Lestaurtinib_02584_R3,Plate:MR017",47.5 nM
same,potency estimated from few doses,"[1]; compound concentrations:100 nM and 1000 nM (sheet 'Lestaurtinib' of Supplementary Table 1),run:Lestaurtinib_02601_R1,Plate:MR018",59.1 nM
same,potency estimated from few doses,"[1]; compound concentrations:100 nM and 1000 nM (sheet 'Lestaurtinib' of Supplementary Table 1),run:Lestaurtinib_02601_R2,Plate:MR018",39.6 nM
same,potency estimated from few doses,"[1]; compound concentrations:100 nM and 1000 nM (sheet 'Lestaurtinib' of Supplementary Table 1),run:Lestaurtinib_02606_R2,Plate:MR019",46.2 nM
same,potency estimated from few doses,"[1]; compound concentrations:100 nM and 1000 nM (sheet 'Lestaurtinib' of Supplementary Table 1),run:Lestaurtinib_02606_R3,Plate:MR019",47.4 nM
same,potency estimated from few doses,"[1]; compound concentrations:100 nM and 1000 nM (sheet 'Lestaurtinib' of Supplementary Table 1),run:Lestaurtinib_02624_R1,Plate:MR020",53.2 nM
same,potency estimated from few doses,"[1]; compound concentrations:100 nM and 1000 nM (sheet 'Lestaurtinib' of Supplementary Table 1),run:Lestaurtinib_02624_R2,Plate:MR020",42.5 nM
same,potency estimated from few doses,"[1]; compound concentrations:100 nM and 1000 nM (sheet 'Lestaurtinib' of Supplementary Table 1),run:Lestaurtinib_02624_R3,Plate:MR020",40.4 nM
same,potency estimated from few doses,"[1]; compound concentrations:100 nM and 1000 nM (sheet 'Lestaurtinib' of Supplementary Table 1),run:Lestaurtinib_02724_R1,Plate:MR021",44.8 nM
same,potency estimated from few doses,"[1]; compound concentrations:100 nM and 1000 nM (sheet 'Lestaurtinib' of Supplementary Table 1),run:Lestaurtinib_02724_R2,Plate:MR021",42.8 nM
same,potency estimated from few doses,"[1]; compound concentrations:100 nM and 1000 nM (sheet 'Lestaurtinib' of Supplementary Table 1),run:Lestaurtinib_02724_R3,Plate:MR021",38.4 nM
same,potency estimated from few doses,"[1]; compound concentrations:100 nM and 1000 nM (sheet 'Lestaurtinib' of Supplementary Table 1),run:Lestaurtinib_02748_R1,Plate:MR024",35.8 nM
same,potency estimated from few doses,"[1]; compound concentrations:100 nM and 1000 nM (sheet 'Lestaurtinib' of Supplementary Table 1),run:Lestaurtinib_02748_R3,Plate:MR024",40.1 nM
same,potency estimated from few doses,"[1]; compound concentrations:100 nM and 1000 nM (sheet 'Lestaurtinib' of Supplementary Table 1),run:Lestaurtinib_02765_R1,Plate:MR026",38.6 nM
same,potency estimated from few doses,"[1]; compound concentrations:100 nM and 1000 nM (sheet 'Lestaurtinib' of Supplementary Table 1),run:Lestaurtinib_02765_R2,Plate:MR026",37.7 nM
same,potency estimated from few doses,"[1]; compound concentrations:100 nM and 1000 nM (sheet 'Lestaurtinib' of Supplementary Table 1),run:Lestaurtinib_02766_R3,Plate:MR027",42.9 nM
same,potency estimated from few doses,"[1]; compound concentrations:100 nM and 1000 nM (sheet 'Lestaurtinib' of Supplementary Table 1),run:Lestaurtinib_02768_R1,Plate:MR028",31.9 nM
same,potency estimated from few doses,"[1]; compound concentrations:100 nM and 1000 nM (sheet 'Lestaurtinib' of Supplementary Table 1),run:Lestaurtinib_02768_R3,Plate:MR028",40.1 nM
same,potency estimated from few doses,"[1]; compound concentrations:100 nM and 1000 nM (sheet 'Lestaurtinib' of Supplementary Table 1),run:Lestaurtinib_02795_R1,Plate:MR022",43.4 nM
same,potency estimated from few doses,"[1]; compound concentrations:100 nM and 1000 nM (sheet 'Lestaurtinib' of Supplementary Table 1),run:Lestaurtinib_02795_R2,Plate:MR022",27.8 nM
same,potency estimated from few doses,"[1]; compound concentrations:100 nM and 1000 nM (sheet 'Lestaurtinib' of Supplementary Table 1),run:Lestaurtinib_02795_R3,Plate:MR022",141 nM
same,potency estimated from few doses,"[1]; compound concentrations:100 nM and 1000 nM (sheet 'Lestaurtinib' of Supplementary Table 1),run:Lestaurtinib_02802_R1,Plate:MR029",22.4 nM
same,potency estimated from few doses,"[1]; compound concentrations:100 nM and 1000 nM (sheet 'Lestaurtinib' of Supplementary Table 1),run:Lestaurtinib_02802_R3,Plate:MR029",47.8 nM
same,potency estimated from few doses,"[1]; compound concentrations:100 nM and 1000 nM (sheet 'Lestaurtinib' of Supplementary Table 1),run:Lestaurtinib_02896_R1,Plate:MR030",38.8 nM
same,potency estimated from few doses,"[1]; compound concentrations:100 nM and 1000 nM (sheet 'Lestaurtinib' of Supplementary Table 1),run:Lestaurtinib_02896_R2,Plate:MR030",37.2 nM
same,potency estimated from few doses,"[1]; compound concentrations:100 nM and 1000 nM (sheet 'Lestaurtinib' of Supplementary Table 1),run:Lestaurtinib_02896_R3,Plate:MR030",37.9 nM
same,potency estimated from few doses,"[1]; compound concentrations:100 nM and 1000 nM (sheet 'Lestaurtinib' of Supplementary Table 1),run:Lestaurtinib_03172_R1,Plate:MR031",35 nM
same,potency estimated from few doses,"[1]; compound concentrations:100 nM and 1000 nM (sheet 'Lestaurtinib' of Supplementary Table 1),run:Lestaurtinib_03172_R3,Plate:MR031",39.7 nM
same,potency estimated from few doses,"[1]; compound concentrations:100 nM and 1000 nM (sheet 'Lestaurtinib' of Supplementary Table 1),run:Lestaurtinib_03252_R2,Plate:MR032",48.1 nM
same,potency estimated from few doses,"[1]; compound concentrations:100 nM and 1000 nM (sheet 'Lestaurtinib' of Supplementary Table 1),run:Lestaurtinib_03260_R3,Plate:MR033",36.6 nM
same,potency estimated from few doses,"[2]; compound concentrations:100 nM and 1000 nM (sheet 'Lestaurtinib' of Supplementary Table 1),run:Lestaurtinib_02339_R1,Plate:MR001",42 nM
same,potency estimated from few doses,"[2]; compound concentrations:100 nM and 1000 nM (sheet 'Lestaurtinib' of Supplementary Table 1),run:Lestaurtinib_02339_R2,Plate:MR001",40.1 nM
same,potency estimated from few doses,"[2]; compound concentrations:100 nM and 1000 nM (sheet 'Lestaurtinib' of Supplementary Table 1),run:Lestaurtinib_02339_R3,Plate:MR001",27.7 nM
same,potency estimated from few doses,"[2]; compound concentrations:100 nM and 1000 nM (sheet 'Lestaurtinib' of Supplementary Table 1),run:Lestaurtinib_02364_R1,Plate:MR002",35.9 nM
same,potency estimated from few doses,"[2]; compound concentrations:100 nM and 1000 nM (sheet 'Lestaurtinib' of Supplementary Table 1),run:Lestaurtinib_02364_R2,Plate:MR002",43 nM
